{
  "source": "PubChem BioAssay AID1066",
  "about": "(SRMLSC, 2008)",
  "note": "About 790 (0.42%) of roughly 190,000 compounds were called active. The entries come from a sample that favours actives as a whole. Values without a mark were called inactive.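 Rule for the calls: active = inhibition above a set limit, the median over all tested compounds plus 3 SD (cut at about 9.5% in these data); inconclusive = no clear call, values can overlap the other calls; inactive = the rest.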",
  "data": [
    {"tested_on": "HMG-CoA reductase (Enterococcus faecalis, mvaE)", "test": "class II HMG-CoA reductase enzyme inhibition – biochemical, Enterococcus faecalis, primary screen (AID 1066);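 note: enzyme runs in reverse so mevalonate oxidation gives rising NADPH absorbance; 0% = complete reaction with DMSO and 100% = background rate lacking mevalonate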", "conditions": "purified E. faecalis HMGR, NADPH absorbance 340 nm kinetic; at 10 µM; active compounds read high", "values": [
      {"compound": "COc1ccc(C(=O)Nc2ccccc2C(=O)N/N=C/c2ccccc2OC)cc1", "inhibition": "-0.76%"},
      {"compound": "Cc1ccc(CN2CCN(Cc3cccc(C)n3)CC2CCO)cc1", "note": "(centres undefined)", "inhibition": "-2.73%"},
      {"compound": "Cc1nn(CCOc2ccc(Br)cc2)c(C)c1[N+](=O)[O-]", "inhibition": "-5.05%"},
      {"compound": "Cc1[nH][nH]c(=O)c1C(c1ccc(-c2ccc(Cl)cc2)o1)c1c(C)[nH][nH]c1=O", "inhibition": "11.6% (active)"},
      {"compound": "COCCN(C(=O)C(C)C)c1nnc(-c2ccc(C(C)(C)C)cc2)s1", "inhibition": "-2.5%"},
      {"compound": "COc1cccc(C2SCC(=O)N2c2cccc(C)c2)c1OC", "note": "(centres undefined)", "inhibition": "-2.05%"},
      {"compound": "C[C@@H](O)c1nc2ccccc2n1N", "inhibition": "0.29%"},
      {"compound": "Cc1ccc(S(=O)(=O)N2CCOCC2)cc1C(=O)NCc1ccc(F)cc1", "inhibition": "-7.95%"},
      {"compound": "CC(Sc1nnnn1C1CCCCC1)C(=O)O", "note": "(centres undefined)", "inhibition": "3.4%"},
      {"compound": "COC(=O)C1=C(C)N(C)C(=O)NC1c1ccc([N+](=O)[O-])o1", "note": "(centres undefined)", "inhibition": "0.43%"},
      {"compound": "O=C(O)/C=C/c1ccc(S(=O)(=O)N2CCCCCC2)cc1", "inhibition": "-1.58%"},
      {"compound": "C=CCn1c(=NC(=O)c2cccs2)sc2cc(NC(C)=O)ccc21", "inhibition": "-0.47%"},
      {"compound": "O=C(Nc1cccc(Cl)c1)Nc1ccccc1NS(=O)(=O)c1cccs1", "inhibition": "-2.46%"},
      {"compound": "Cc1ccc(NC(=O)CN2CCC(C(N)=O)CC2)cc1[N+](=O)[O-]", "inhibition": "-7.59%"},
      {"compound": "CCOC(=O)C1(O)CC(C)=NN1C(=O)c1cccc(Br)c1", "note": "(centres undefined)", "inhibition": "16.5% (active)"},
      {"compound": "O=C1Oc2ccccc2C(=O)/C1=C/c1ccccc1O", "inhibition": "-4.42%"},
      {"compound": "CCNC(=O)N1c2ccccc2Sc2ccccc21", "inhibition": "-0.32%"},
      {"compound": "C/C(=N\\NC(=O)NC1CCCCC1)c1ccc(OC(F)F)cc1OC(F)F", "inhibition": "-0.33%"},
      {"compound": "CN1C(=O)/C(=C/c2ccc(C(=O)NC3CCCC3)cc2)Oc2ccccc21", "inhibition": "-13.4%"},
      {"compound": "CC(=O)Nc1ccc(S(=O)(=O)N2CCN(C3CCCCCCC3)CC2)cc1", "inhibition": "-5.25%"},
      {"compound": "CC(C)(C)c1csc(NC2=NS(=O)(=O)c3ccccc32)n1", "inhibition": "-4.26%"},
      {"compound": "O=C(Nn1cnc2ccccc2c1=O)c1ccc([N+](=O)[O-])cc1Cl", "inhibition": "-1.28%"},
      {"compound": "Cc1[nH][nH]c(=O)c1C(c1ccc2c(c1)OCO2)c1c(C)[nH][nH]c1=O", "inhibition": "4.7%"},
      {"compound": "CCN(C(=O)COc1cccnc1[N+](=O)[O-])C1CCS(=O)(=O)C1", "note": "(centres undefined)", "inhibition": "1.64%"},
      {"compound": "COc1cc(/C=N/NC(=O)c2cc(C)n(-c3ccc(F)cc3)c2C)cc(OC)c1O", "inhibition": "3.01%"},
      {"compound": "O=C(Oc1ccccc1)c1ccc2nccnc2c1", "inhibition": "-2.55%"},
      {"compound": "CCOc1ccc(N2C(=O)/C(=C/c3ccc(C)o3)N(C)C2=S)cc1", "inhibition": "-5.07%"},
      {"compound": "N#CC(=C1SC=CS1)c1nc(-c2ccccc2)cs1", "inhibition": "-4.9%"},
      {"compound": "CCN(C(=O)CSc1nnc2ccccn12)C1CCS(=O)(=O)C1", "note": "(centres undefined)", "inhibition": "-6.19%"},
      {"compound": "COC(=O)c1c(NC(C)=O)sc(C(=O)Nc2ccccc2OC)c1C", "inhibition": "-2.99%"},
      {"compound": "CCN(C(=O)c1ccc(Br)cc1)c1ccccc1", "inhibition": "-0.76%"},
      {"compound": "COCCCNCC(=O)Nc1sc(C)c(C)c1C(=O)OC", "inhibition": "1.07%"},
      {"compound": "COc1cc(NC(=O)N2CCOCC2)cc(OC)c1", "inhibition": "-5.26%"},
      {"compound": "NNC(=O)C1CC(O)CN1S(=O)(=O)c1ccc(Cl)cc1", "note": "(centres undefined)", "inhibition": "-8.75%"},
      {"compound": "Oc1cccc2ccc(/C=C/c3ccc(Br)s3)nc12", "inhibition": "0.35%"},
      {"compound": "O=C(CCc1ccccc1)Nc1ccc(NC(=O)C2CCCCC2)nc1", "inhibition": "-5.74%"},
      {"compound": "N#C/C(=C1\\CCCN1)c1nc(-c2ccccc2)cs1", "inhibition": "-5.6%"},
      {"compound": "CCOC(=O)Cc1csc(NC(=O)CSc2ccc(Br)cc2)n1", "inhibition": "5.27%"},
      {"compound": "COc1cc(Cl)c(C)cc1NC(=O)[C@@H]1CCCN1C(=O)c1cccs1", "inhibition": "-6.68%"},
      {"compound": "C/[N+]([O-])=C\\c1ccc([N+](=O)[O-])o1", "inhibition": "11% (active)"},
      {"compound": "COc1ccccc1C(=O)NNC(=O)c1ccc(NC(=O)c2ccccc2)cc1", "inhibition": "15.3% (active)"},
      {"compound": "O=C(COC(=O)c1cccc(Br)c1)Nc1cccc2c1C(=O)c1ccccc1C2=O", "inhibition": "-0.48%"},
      {"compound": "CN(C)S(=O)(=O)c1ccc(NC(=O)N2CCOCC2)cc1", "inhibition": "15.2% (active)"},
      {"compound": "CCOC(=O)CCCNC(=O)COC(=O)c1cc(Br)c(Br)s1", "inhibition": "6.54%"},
      {"compound": "CCOc1ccc(Nc2nc(Cc3nnc(SCC(=O)c4ccc(C)cc4)o3)cs2)cc1", "inhibition": "-4.07%"},
      {"compound": "S=C(NCCc1ccccc1)NCc1ccccc1Cl", "inhibition": "1.49%"},
      {"compound": "CCN(CC)c1ccc(S(=O)(=O)N2CCOCC2)cc1NC(=O)CSc1cccc[n+]1[O-]", "inhibition": "-6.45%"},
      {"compound": "O=C1c2ccccc2NC(c2ccccn2)N1NS(=O)(=O)c1ccccc1", "note": "(centres undefined)", "inhibition": "-5.78%"},
      {"compound": "CCSc1nc(-c2ccc(OC)cc2)cc(-c2ccc(OC)cc2)c1C#N", "inhibition": "-8.44%"},
      {"compound": "NS(=O)(=O)c1ccc(N2C(=O)C3C4CC(C(Br)C4Br)C3C2=O)cc1", "note": "(centres undefined)", "inhibition": "81.6% (active)"},
      {"compound": "Cc1ccc(SCCC(=O)NCc2ccccn2)cc1", "inhibition": "1.33%"},
      {"compound": "C=CCN(CC=C)CCOc1ccccc1[N+](=O)[O-]", "inhibition": "-2.7%"},
      {"compound": "CCc1cc(CNC(=O)CC2C(=O)NCCN2CC2CCCCC2)on1", "note": "(centres undefined)", "inhibition": "1.73%"},
      {"compound": "Cc1cc(C)cc(NC(=S)NCCCN2CCOCC2)c1", "inhibition": "-2.33%"},
      {"compound": "O=C(COC(=O)c1ccc(Cl)nc1)NCc1cccs1", "inhibition": "-2.01%"},
      {"compound": "CS(=O)(=O)N(Cc1ccccc1)c1ccc(C(=O)NN=C2CCCCCC2)cc1", "inhibition": "-2.77%"},
      {"compound": "CSCCC(Nc1ccc(S(=O)(=O)N2CCOCC2)cc1[N+](=O)[O-])C(=O)OCC(=O)N(C(C)C)C(C)C", "note": "(centres undefined)", "inhibition": "-4.18%"},
      {"compound": "CN(C)/C=C(/C(=O)c1ccc(Cl)cc1)S(=O)(=O)c1ccccc1", "inhibition": "-1.53%"},
      {"compound": "CC(=O)NS(=O)(=O)c1ccc(NC(=O)/C=C/c2ccccc2Cl)cc1", "inhibition": "4.83%"},
      {"compound": "Cc1ccc(Sc2ccncc2S(N)(=O)=O)cc1", "inhibition": "-1.29%"},
      {"compound": "CCc1cccc(C)c1NC(=O)COC(=O)Cc1ccsc1", "inhibition": "0.78%"},
      {"compound": "CNCC(O)CN1CCN(c2ccccc2OC)CC1", "note": "(centres undefined)", "inhibition": "-5.06%"},
      {"compound": "Cc1cc(C)c2nc(-c3cccnc3)cc(C(=O)Nc3ccc(S(=O)(=O)Nc4onc(C)c4C)cc3)c2c1", "inhibition": "-2.12%"},
      {"compound": "CCOc1ccccc1N1CCN(C(=S)Nc2ccc(S(N)(=O)=O)cc2)CC1", "inhibition": "-3.56%"},
      {"compound": "COc1cccc(Cn2cnc3c([N+](=O)[O-])c(C)c(C)cc32)c1", "inhibition": "-3.58%"},
      {"compound": "CC(CCn1cccn1)NC(=O)CCc1nnc(CCc2ccccc2)o1", "note": "(centres undefined)", "inhibition": "-1.69%"},
      {"compound": "CC1=NN(C(=O)c2ccccc2Br)C(O)(c2cccnc2)C1", "note": "(centres undefined)", "inhibition": "0.91%"},
      {"compound": "CCN=C1S/C(=C\\c2cc(Br)ccc2OCC(=O)OCC)C(=O)N1CC", "inhibition": "-2.47%"},
      {"compound": "N#CC(=C1CCCC1)c1nc(-c2ccc(Cl)cc2)cs1", "inhibition": "25.7% (active)"},
      {"compound": "CCCOc1ccc(N2C(=O)CC(N(CCc3ccc(S(N)(=O)=O)cc3)C(C)=O)C2=O)cc1", "note": "(centres undefined)", "inhibition": "-5%"},
      {"compound": "Cc1cccc(-c2ncc(CN3CCC(CO)(CCCc4ccccc4)CC3)cn2)c1", "inhibition": "3.07%"},
      {"compound": "COC(=O)C(=Nc1ccccc1)/C(C(=O)C(=O)N(C)c1ccccc1)=C(\\O)c1ccc(Cl)cc1", "inhibition": "12.8% (active)"},
      {"compound": "O=C(COc1cccc(F)c1)Oc1ccc(C(=O)c2ccccc2)cc1", "inhibition": "11.7% (active)"},
      {"compound": "Cc1cccc(OCC(=O)Nc2ccccc2F)c1", "inhibition": "-6.74%"},
      {"compound": "COc1ccc(C(=O)NC2CCN(C(=S)NCCc3ccccc3)CC2)cc1", "inhibition": "16.3% (active)"},
      {"compound": "N=C1C(c2nc3ccccc3[nH]2)=C(O)CN1NC(=O)c1c[nH]c2ccccc12", "inhibition": "1.51%"},
      {"compound": "COc1cc(/C=C2/C(=O)ON=C2C)ccc1OCc1ccccc1F", "inhibition": "-4.22%"},
      {"compound": "N/C(Cc1ccc([N+](=O)[O-])cc1)=N\\OC(=O)C1CCCCC1", "inhibition": "5.63%"},
      {"compound": "O=C(COC(=O)CNS(=O)(=O)c1ccccc1)NC12CC3CC(CC(C3)C1)C2", "inhibition": "-0.89%"},
      {"compound": "O=C(Nc1ccccc1)N1CCN(C(=O)Nc2ccccc2)CC1", "inhibition": "-2.68%"},
      {"compound": "CCCC(=O)Nc1cccc(NC(=S)NC(=O)C(C)Oc2ccc(Cl)cc2Cl)c1", "note": "(centres undefined)", "inhibition": "-6.26%"},
      {"compound": "CC(=O)N/C(=C/c1ccc(OC(F)F)cc1)C(=O)O", "inhibition": "0.04%"},
      {"compound": "Cc1noc(/C=C/c2ccco2)c1S(=O)(=O)N1CCC(C(=O)Nc2ccc(Cl)cn2)CC1", "inhibition": "0.34%"},
      {"compound": "Cc1cccc(-n2cc(CN3CCN(C(=O)c4ncn[nH]4)CC3)c(-c3cccc(F)c3)n2)c1", "inhibition": "-4.4%"},
      {"compound": "COc1cccc(CC2(CO)CCN(Cc3cnc(-c4cccc(C)c4)nc3)CC2)c1", "inhibition": "10.2% (active)"},
      {"compound": "CCN(CC)CCNc1nc(-c2ccc(OC(F)F)cc2)c(C)s1", "inhibition": "-4.92%"},
      {"compound": "Cc1nn(CC(=O)Nc2ccc3c(c2)OCO3)c(C)c1[N+](=O)[O-]", "inhibition": "-8.05%"},
      {"compound": "NC(=O)COc1ccc(C23CC4CC(CC(C4)C2)C3)cc1", "inhibition": "6.59%"},
      {"compound": "CN(C)/C=C/C(=O)c1cnc2sccn2c1=O", "inhibition": "2.25%"},
      {"compound": "Cc1nc2sc3c(c2c(=O)n1NC(=O)CCl)CCCC3", "inhibition": "-4.51%"},
      {"compound": "O=C(CSc1nnc(Cn2cnc3ccccc32)o1)c1ccccc1", "inhibition": "-2.99%"},
      {"compound": "COC(=O)c1ccccc1NS(=O)(=O)c1ccc2[nH]c(=O)[nH]c2c1", "inhibition": "-1.55%"},
      {"compound": "O=C(c1ccccc1)c1ccc(OC(=O)N2CCCC2)cc1", "inhibition": "-3.15%"},
      {"compound": "CSc1ccccc1NC(=O)CN(C)CC(=O)Nc1cccc(Br)c1", "inhibition": "3.22%"}
    ]}
  ]
}
